# Measurements: PubChem BioAssay AID504715 (Sanford-Burnham Center for Chemical Genomics, 2011)
# This is one part of the list. Unmarked numbers belong to inactive results.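 The calls were made as follows: active = compounds giving 40% or more inhibition at 20 µM in any one of the three replicates; inactive = the rest.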
# Molecular target: Uracil-DNA glycosylase (Escherichia coli (strain K12)) (UniProt P12295)
# Test: E. coli UDG inhibitors, confirmation, counter-screen for APOBEC3G inhibitor project, biochemical, single concentration, fluorescence, FAM/TAMRA oligo (AID 504715);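 also: plate controls were DMSO wells with UDG and oligo for no effect and DMSO wells lacking both for full effect; inhibitors lower the FAM signal released by uracil excision and alkaline cleavage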
# Details: UDG counterscreen, at 20 µM, stronger effect = higher value
# Uracil-DNA glycosylase (Escherichia coli (strain K12)), sequence (P12295 whole entry, looked up): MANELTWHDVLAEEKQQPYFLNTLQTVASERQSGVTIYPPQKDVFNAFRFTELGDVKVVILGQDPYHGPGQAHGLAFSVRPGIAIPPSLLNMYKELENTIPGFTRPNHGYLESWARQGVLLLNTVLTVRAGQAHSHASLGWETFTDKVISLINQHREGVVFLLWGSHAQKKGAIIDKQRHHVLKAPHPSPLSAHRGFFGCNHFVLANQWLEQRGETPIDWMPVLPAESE
row,SMILES,inhibition
1,Fc1ccccc1/C=N/n1c(-c2cccnc2)n[nH]c1=S,0.6%
2,COc1cccc(C(=O)CC(=O)C(=O)Nc2ccc([N+](=O)[O-])cc2C)c1,3.46%
3,Cc1cc(-c2n[nH]c(=S)n2-c2ccc(C)c(C)c2)no1,-3.59%
4,Cc1nc([N+](=O)[O-])nn1C12CC3CC(CC(Br)(C3)C1)C2,2.58%
5,S=c1[nH]nc(-c2cc(-c3ccccc3)n[nH]2)n1/N=C/c1c2ccccc2cc2ccccc12,7.23%
6,CCOc1ccc(NC(=O)c2ccc(NC(=O)COC(=O)c3ccc(NC(=O)CC#N)cc3)cc2)cc1,2.3%
7,S=c1[nH]nc(-c2ccco2)n1/N=C/c1ccccc1,-2.84%
8,CCC(CC)c1nnc(NC(=O)C2CCN(C(=O)c3ccco3)CC2)s1,4.07%
9,O=C1CC(Sc2ncn[nH]2)C(=O)N1c1ccccc1 (stereo unspecified),-0.97%
10,CC1=C/C(=N\OS(=O)(=O)c2ccccc2)C=CC1=O,1.47%
11,CC(=O)N(C1=C(Cl)C(=O)c2ccccc2C1=O)c1ccc(C(=O)O)cc1,-2.05%
12,O=C1C=CC(=O)N1c1ccc(N2CCCCC2)cc1,-1.51%
13,CC(=O)N1CC[n+]2c(-c3ccc([N+](=O)[O-])cc3)csc21,-1.28%
14,S=c1[nH]nc(NCCc2ccccc2)s1,-0.78%
15,COc1ccc(OCc2n[nH]c(=S)n2N)cc1,-3.03%
16,S=c1[nH]nc(-c2ccc(Cl)cc2)n1CC1CCCO1 (stereo unspecified),2.84%
